Source: the supplement of paper PMC13172266
Where a name gives a salt, the structure may show the parent alone.

What was measured:
Experiment in all cases: cell proliferation relative to vehicle (% of vehicle); higher = less growth inhibition
Conditions in all cases: 72 h
[1] = system: U2932 TK216-resistant clone 2
In short: (§1)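 A library of 348 targeted inhibitors was screened against the ABC-DLBCL cell line U2932, using parental cells and two clones made resistant to an ETS-targeting agent through repeated exposure over almost a year. The cells were cultured at 37°C and 5% CO2 in medium containing 10% FBS and treated at 500 nM or 50 nM for 72 h, after which MTT was added for 4 h, stopped with 25% SDS, and absorbance was read on a Cytation 3. Proliferation is given as the percentage of proliferating cells relative to the vehicle, DMSO.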

[2] = system: U2932 TK216-resistant clone 3
In short: as §1

[3] = system: U2932 parental
In short: as §1

COc1cc2c(cc1O)CC[C@@H]1[C@@H]2CC[C@]2(C)[C@@H](O)CC[C@@H]12 [2-Methoxyestradiol (2-MeOE2)]
cell proliferation ([1]; 50 nM): 105
cell proliferation ([1]; 500 nM): 102
cell proliferation ([2]; 50 nM): 103
cell proliferation ([2]; 500 nM): 83.4
cell proliferation ([3]; 50 nM): 99.8
cell proliferation ([3]; 500 nM): 54

CS(=O)(=O)N1CCN(Cc2cc3nc(-c4cccc5[nH]ncc45)nc(N4CCOCC4)c3s2)CC1
cell proliferation ([3]; 50 nM): 85.4
cell proliferation ([3]; 500 nM): 49.1

Cc1csc(-c2nnc(Nc3ccc(Oc4ncccc4-c4ccnc(N)n4)cc3)c3ccccc23)c1
cell proliferation ([1]; 50 nM): 88
cell proliferation ([1]; 500 nM): 99.7
cell proliferation ([2]; 50 nM): 80.5
cell proliferation ([2]; 500 nM): 78
cell proliferation ([3]; 50 nM): 66.9
cell proliferation ([3]; 500 nM): 61.8

CCCCCOC(=O)Nc1nc(=O)n([C@@H]2O[C@H](C)[C@@H](O)[C@H]2O)cc1F [Capecitabine]
cell proliferation ([1]; 50 nM): 103
cell proliferation ([1]; 500 nM): 105
cell proliferation ([2]; 50 nM): 104
cell proliferation ([2]; 500 nM): 108
cell proliferation ([3]; 50 nM): 99.9
cell proliferation ([3]; 500 nM): 98.3

CC(C)(C)c1nc(-c2cccc(NS(=O)(=O)c3c(F)cccc3F)c2F)c(-c2ccnc(N)n2)s1
cell proliferation ([1]; 50 nM): 111
cell proliferation ([1]; 500 nM): 101
cell proliferation ([2]; 50 nM): 106
cell proliferation ([2]; 500 nM): 110
cell proliferation ([3]; 50 nM): 101
cell proliferation ([3]; 500 nM): 93

Cc1ccc(F)c(NC(=O)Nc2ccc(-c3cccc4[nH]nc(N)c34)cc2)c1 [Linifanib (ABT-869)]
cell proliferation ([1]; 50 nM): 99.8
cell proliferation ([1]; 500 nM): 93.1
cell proliferation ([2]; 50 nM): 99
cell proliferation ([2]; 500 nM): 95.7
cell proliferation ([3]; 50 nM): 90.6
cell proliferation ([3]; 500 nM): 107

O=C(/C=C/c1cccc(S(=O)(=O)Nc2ccccc2)c1)NO [Belinostat (PXD101)]
cell proliferation ([1]; 50 nM): 104
cell proliferation ([1]; 500 nM): 48.6
cell proliferation ([2]; 50 nM): 98.1
cell proliferation ([2]; 500 nM): 67.6
cell proliferation ([3]; 50 nM): 90.1
cell proliferation ([3]; 500 nM): 41.8

NC(=O)c1ccc(I)c([N+](=O)[O-])c1 [Iniparib (BSI-201)]
cell proliferation ([1]; 50 nM): 107
cell proliferation ([1]; 500 nM): 98.2
cell proliferation ([2]; 50 nM): 105
cell proliferation ([2]; 500 nM): 103
cell proliferation ([3]; 50 nM): 97
cell proliferation ([3]; 500 nM): 102

O=c1[nH]nc(Sc2ncc([N+](=O)[O-])s2)n1-c1ccc2c(c1)OCCO2
cell proliferation ([1]; 50 nM): 98.1
cell proliferation ([1]; 500 nM): 94.6
cell proliferation ([2]; 50 nM): 102
cell proliferation ([2]; 500 nM): 97.9
cell proliferation ([3]; 50 nM): 100
cell proliferation ([3]; 500 nM): 99.3

C[C@@H](N)[C@H]1CC[C@H](C(=O)Nc2ccncc2)CC1
cell proliferation ([1]; 50 nM): 98.8
cell proliferation ([1]; 500 nM): 102
cell proliferation ([2]; 50 nM): 100
cell proliferation ([2]; 500 nM): 103
cell proliferation ([3]; 50 nM): 94.8
cell proliferation ([3]; 500 nM): 97.7

CC(C=CC(=O)NO)=CC(C)C(=O)c1ccc(N(C)C)cc1 (stereo not given) [Trichostatin A (TSA)]
cell proliferation ([1]; 50 nM): 68.3
cell proliferation ([1]; 500 nM): 8.5
cell proliferation ([2]; 50 nM): 74.5
cell proliferation ([2]; 500 nM): 4.96
cell proliferation ([3]; 50 nM): 67.2
cell proliferation ([3]; 500 nM): 2.14

CC(C)n1c(/C=C/C(O)CC(O)CC(=O)O)c(-c2ccc(F)cc2)c2ccccc21 (stereo not given) [Fluvastatin Sodium]
cell proliferation ([1]; 50 nM): 97.4
cell proliferation ([1]; 500 nM): 89.5
cell proliferation ([2]; 50 nM): 92.2
cell proliferation ([2]; 500 nM): 102
cell proliferation ([3]; 50 nM): 81.9
cell proliferation ([3]; 500 nM): 83.5

CCC[C@H](Nc1nc(-c2ccc(NC(=O)NCC)c(OC)c2)ncc1C)c1cccnc1 [CYT997 (Lexibulin)]
cell proliferation ([1]; 50 nM): 10.1
cell proliferation ([1]; 500 nM): 9.29
cell proliferation ([2]; 50 nM): 8
cell proliferation ([2]; 500 nM): 12.1
cell proliferation ([3]; 50 nM): 10.4
cell proliferation ([3]; 500 nM): 14.3

Cc1ccc2c(=O)c3cccc(CC(=O)O)c3oc2c1C [DMXAA (Vadimezan)]
cell proliferation ([1]; 50 nM): 110
cell proliferation ([1]; 500 nM): 99.3
cell proliferation ([2]; 50 nM): 101
cell proliferation ([2]; 500 nM): 95.3
cell proliferation ([3]; 50 nM): 101
cell proliferation ([3]; 500 nM): 99.2

C=CC(=O)N1CCC[C@@H](n2nc(-c3ccc(Oc4ccccc4)cc3)c3c(N)ncnc32)C1
cell proliferation ([3]; 50 nM): 76
cell proliferation ([3]; 500 nM): 70.9

CNC(=O)c1cccc(-c2ccc3c(N4CCOC[C@@H]4C)nc(N4CCOC[C@@H]4C)nc3n2)c1
cell proliferation ([1]; 50 nM): 102
cell proliferation ([1]; 500 nM): 52.9
cell proliferation ([2]; 50 nM): 93.8
cell proliferation ([2]; 500 nM): 55.6
cell proliferation ([3]; 50 nM): 91.7
cell proliferation ([3]; 500 nM): 46.4

CCN(CC)CCNC(=O)c1ccc(N)cc1 [Procainamide HCl]
cell proliferation ([3]; 50 nM): 93.9
cell proliferation ([3]; 500 nM): 95.9

Cc1cnc(Nc2ccc(N3CCN(C)CC3)cc2)nc1Nc1cccc(S(=O)(=O)NC(C)(C)C)c1
cell proliferation ([1]; 50 nM): 95.6
cell proliferation ([1]; 500 nM): 70.3
cell proliferation ([2]; 50 nM): 90
cell proliferation ([2]; 500 nM): 65.2
cell proliferation ([3]; 50 nM): 89.4
cell proliferation ([3]; 500 nM): 79.5

NC(=O)Nc1sc(-c2ccc(F)cc2)cc1C(N)=O
cell proliferation ([1]; 50 nM): 109
cell proliferation ([1]; 500 nM): 92.7
cell proliferation ([2]; 50 nM): 106
cell proliferation ([2]; 500 nM): 102
cell proliferation ([3]; 50 nM): 104
cell proliferation ([3]; 500 nM): 99.5

Cn1cc(C2=C(c3ccc(Cl)cc3Cl)C(=O)NC2=O)c2ccccc21
cell proliferation ([1]; 50 nM): 105
cell proliferation ([1]; 500 nM): 96.2
cell proliferation ([2]; 50 nM): 105
cell proliferation ([2]; 500 nM): 108
cell proliferation ([3]; 50 nM): 97.8
cell proliferation ([3]; 500 nM): 100

C[C@@H]1CCN(C(=O)CC#N)C[C@@H]1N(C)c1ncnc2[nH]ccc12
cell proliferation ([1]; 50 nM): 102
cell proliferation ([1]; 500 nM): 104
cell proliferation ([2]; 50 nM): 113
cell proliferation ([2]; 500 nM): 98.5
cell proliferation ([3]; 50 nM): 109
cell proliferation ([3]; 500 nM): 107

CCCNC(=O)c1cn2ncnc(Nc3cc(C(=O)NC4CC4)ccc3C)c2c1C
cell proliferation ([1]; 50 nM): 104
cell proliferation ([1]; 500 nM): 98.2
cell proliferation ([2]; 50 nM): 105
cell proliferation ([2]; 500 nM): 103
cell proliferation ([3]; 50 nM): 103
cell proliferation ([3]; 500 nM): 98.7

CCN(CC)CCNC(=O)c1c(C)[nH]c(/C=C2\C(=O)Nc3ccc(F)cc32)c1C [Sunitinib Malate]
cell proliferation ([1]; 50 nM): 107
cell proliferation ([1]; 500 nM): 94.6
cell proliferation ([2]; 50 nM): 99.4
cell proliferation ([2]; 500 nM): 92.6
cell proliferation ([3]; 50 nM): 101
cell proliferation ([3]; 500 nM): 104

COC(=O)c1ccc2c(c1)NC(=O)/C2=C(\Nc1ccc(N(C)C(=O)CN2CCN(C)CC2)cc1)c1ccccc1 [Nintedanib (BIBF 1120)]
cell proliferation ([1]; 50 nM): 105
cell proliferation ([1]; 500 nM): 94.8
cell proliferation ([2]; 50 nM): 93.4
cell proliferation ([2]; 500 nM): 81.7
cell proliferation ([3]; 50 nM): 102
cell proliferation ([3]; 500 nM): 96.6

NC(=O)Nc1cc(-c2cccc(F)c2)sc1C(=O)N[C@H]1CCCNC1
cell proliferation ([1]; 50 nM): 89.8
cell proliferation ([1]; 500 nM): 13.6
cell proliferation ([2]; 50 nM): 91.8
cell proliferation ([2]; 500 nM): 18.9
cell proliferation ([3]; 50 nM): 83
cell proliferation ([3]; 500 nM): 11.5

O=c1c(O)c(-c2ccc(O)c(O)c2)oc2cc(O)cc(O)c12 [Quercetin]
cell proliferation ([1]; 50 nM): 110
cell proliferation ([1]; 500 nM): 119
cell proliferation ([2]; 50 nM): 108
cell proliferation ([2]; 500 nM): 106
cell proliferation ([3]; 50 nM): 101
cell proliferation ([3]; 500 nM): 106

C[C@@H](O[C@H]1OCCN(Cc2n[nH]c(=O)[nH]2)[C@H]1c1ccc(F)cc1)c1cc(C(F)(F)F)cc(C(F)(F)F)c1 [Aprepitant]
cell proliferation ([1]; 50 nM): 109
cell proliferation ([1]; 500 nM): 106
cell proliferation ([2]; 50 nM): 101
cell proliferation ([2]; 500 nM): 97.4
cell proliferation ([3]; 50 nM): 108
cell proliferation ([3]; 500 nM): 98.5
